Measured values reported in ChEMBL document CHEMBL4808148, “HDAC6 screening dataset using tau-based substrate in an enzymatic assay yields selective inhibitors and activators” (2021).
In all, about 5,600 compounds went through this assay and about 390 (7%) showed an effect of 50% or more. The sample holds strong results, similar compounds and a random draw of the others, so the mix is not that of the screen.

target: T1, Protein deacetylase HDAC6 (Homo sapiens) (UniProt Q9UBN7); details: at 10 µM
T1 sequence (whole entry): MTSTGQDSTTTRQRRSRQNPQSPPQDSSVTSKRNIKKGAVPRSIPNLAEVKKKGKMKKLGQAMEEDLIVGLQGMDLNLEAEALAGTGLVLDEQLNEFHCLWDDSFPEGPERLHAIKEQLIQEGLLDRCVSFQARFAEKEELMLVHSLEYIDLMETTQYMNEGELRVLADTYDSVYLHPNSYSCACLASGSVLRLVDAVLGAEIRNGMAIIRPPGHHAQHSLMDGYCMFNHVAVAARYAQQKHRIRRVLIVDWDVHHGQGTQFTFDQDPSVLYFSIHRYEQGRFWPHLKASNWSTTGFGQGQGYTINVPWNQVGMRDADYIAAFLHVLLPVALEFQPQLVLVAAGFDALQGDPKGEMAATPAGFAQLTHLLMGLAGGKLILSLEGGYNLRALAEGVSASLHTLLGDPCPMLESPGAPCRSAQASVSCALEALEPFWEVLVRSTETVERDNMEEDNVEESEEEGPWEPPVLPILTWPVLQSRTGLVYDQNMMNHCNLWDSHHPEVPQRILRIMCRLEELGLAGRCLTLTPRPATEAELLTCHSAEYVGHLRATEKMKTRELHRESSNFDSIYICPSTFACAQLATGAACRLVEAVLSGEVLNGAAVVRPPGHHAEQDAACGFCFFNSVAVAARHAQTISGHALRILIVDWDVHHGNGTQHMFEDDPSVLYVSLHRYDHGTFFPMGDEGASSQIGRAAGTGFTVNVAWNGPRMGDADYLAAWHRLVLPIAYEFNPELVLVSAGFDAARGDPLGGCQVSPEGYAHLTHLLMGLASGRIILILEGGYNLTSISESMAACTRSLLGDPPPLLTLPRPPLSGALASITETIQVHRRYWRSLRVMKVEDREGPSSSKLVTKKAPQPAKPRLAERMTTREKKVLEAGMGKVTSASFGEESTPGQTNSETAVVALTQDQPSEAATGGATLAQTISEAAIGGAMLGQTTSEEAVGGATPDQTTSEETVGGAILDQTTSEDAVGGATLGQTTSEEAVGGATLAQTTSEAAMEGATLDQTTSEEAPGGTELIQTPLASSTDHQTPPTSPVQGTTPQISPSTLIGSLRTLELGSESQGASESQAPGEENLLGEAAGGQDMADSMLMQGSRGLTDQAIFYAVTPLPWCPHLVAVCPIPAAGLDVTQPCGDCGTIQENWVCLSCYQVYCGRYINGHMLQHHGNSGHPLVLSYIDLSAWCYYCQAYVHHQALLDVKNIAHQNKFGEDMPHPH

SMILES	inhibition [%]
Cc1cc(-c2nc3cc(F)ccc3s2)ccc1NC(=O)[C@@H](N)CCCCN	28.4
O=C(O)c1cc(=O)c2ccccc2o1	-1.55
CN1CCN(c2ccc(Nc3ncc4cc(C#N)c(=O)n(C5CCCC5)c4n3)cc2)CC1	-8.66
COc1c(OCCCN2CCOCC2)ccc2c1N=C(NC(=O)c1cnc(N)nc1)N1CCN=C21	8.29
C[C@H]1NCc2cc(-c3ccc4c(=O)c(C(=O)O)cn(C5CC5)c4c3OC(F)F)ccc21	14.9
COc1ccc(OC)c(CN(C(C)=O)c2cc(F)ccc2Oc2ccccc2)c1	1.27
COc1ccc(/C=C\CCCCOc2ccc(C(=O)c3cccc(C(=O)O)c3)cc2CCC(=O)O)cc1	-0.99
Cc1n[nH]c(C)c1Cc1sc2c(c1C(=O)N1C[C@H](O)CO1)c(=O)n(C)c(=O)n2CC(C)C	39.2
O=C(O)c1cc(O)c2c3nc4ccccc4oc-3cc(=O)c2n1	5.48
N#CN=C(NCCCCCCOc1ccc(Cl)cc1)Nc1ccncc1	-6.3
C[C@H](NCc1ccc(OCc2ccccc2F)cc1)C(N)=O	69.4
Cc1nc2c(OCc3ccccc3)cccn2c1CC#N	76.9
Cc1nnc(C(C)C)n1[C@H]1C[C@H]2CC[C@@H](C1)N2CC[C@H](NC(=O)C1CCC(F)(F)CC1)c1ccccc1	25
Cc1cccc(C#Cc2ccccc2)n1	101
CNCCCOc1cc(F)c(-c2c(Cl)nc3ncnn3c2N[C@@H](C)C(F)(F)F)c(F)c1	9.44
CN1CCN(CCCN2c3ccccc3Sc3ccc(S(=O)(=O)N(C)C)cc32)CC1	-2.89

SMILES	inhibition [%]
COc1cc2ncnc(Nc3cccc(Br)c3)c2cc1OC	16.9
C[C@@H]1O[C@@H](O[C@H]2[C@H](Oc3cc(O)c4c(c3)O[C@H](c3ccc(O)cc3)CC4=O)O[C@H](CO)[C@@H](O)[C@@H]2O)[C@H](O)[C@H](O)[C@H]1O	11.8
O=C(N[C@@H]1CC[C@@H](c2cccc(F)c2F)CN(CC(F)(F)F)C1=O)N1CCC(n2c(=O)[nH]c3ncccc32)CC1	21.5
CC1(C)CC(=O)C(C2C3=C(CC(C)(C)CC3=O)Oc3ccccc32)C(=O)C1 (stereo unspecified)	-3.93
O=C(Nc1ccccc1)c1cc([N+](=O)[O-])ccc1Cl	-6.48
NC(=O)c1cnc2[nH]ccc2c1N[C@H]1C2CC3CC1C[C@](O)(C3)C2	15.9
O=C(Nc1cccc(Nc2ncc(Br)c(NCCc3cnc[nH]3)n2)c1)N1CCCC1	41.2
NC(Cc1ccc(Cl)cc1)C(=O)O (racemic)	19.5
CCCCOc1ccc(C(=O)CCN2CCCCC2)cc1	4.77
CN(CC[C@@H](Oc1ccc(-c2ccccc2)cc1)c1ccc(F)cc1)CC(=O)O	-3.28
CC1(C)Oc2ccc(C#N)cc2[C@@H](N2CCCC2=O)[C@@H]1O	-9.16
Cc1ccsc1C(=CCCN1CCC[C@@H](C(=O)O)C1)c1sccc1C	20.9
CCOC(=O)C1=C(C)NC(c2ccccc2)=C(C(=O)OCc2ccc([N+](=O)[O-])cc2)C1C#Cc1ccccc1 (stereo unspecified)	-2.41
O=C(Nc1ccc2c(O)cc(S(=O)(=O)O)cc2c1)Nc1ccc2c(O)cc(S(=O)(=O)O)cc2c1	45.9
N=C(N)NN=C1C=CC(=NNC(N)=S)C=C1	8.3
